Results as given in PubChem BioAssay (NCATS).
Records with an inconclusive call do not appear. A call without a number means that no potency is given here. The source made the active and inactive calls. The call rests on the fitted dose curve; in most records, active means well fitted inhibition curve with a large enough effect; inconclusive means small, poorly fitted or top-dose-only effect; inactive means flat fitted curve, though single readings scatter.

Each molecule was assayed on CP192 (assay: qHTS profiling for inhibitors of Plasmodium falciparum proliferation (AID 504749; further: nearly all actives have a fitted effect of over 60% in size)). Conditions: P. falciparum in erythrocytes, SYBR Green DNA, 72 h; series mostly up to 28.7 µM.
Procedure, shortened: (§1)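 SYBR Green fluorescence of parasite DNA, read after lysis and overnight dark incubation, measured growth over 72 h in erythrocyte culture at 0.3% parasitemia and 2.5% hematocrit. Data normalised to DMSO and 0.29 uM artemisinin, with plate-drift correction.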
Potency means the concentration at half of the fitted maximal effect.

**Q.** `CN1CCN(C2Cc3ccccc3Sc3ccc(Cl)cc32)CC1` (centres undefined) was tested. Which Potency did it give?
**A.** inactive

**Q.** For `Cc1cc2c(cc1S(N)(=O)=O)S(=O)(=O)CCC2`, which Potency is on record?
**A.** inactive

**Q.** `CCOc1nc2cccc(C(=O)O)c2n1Cc1ccc(-c2ccccc2-c2nn[nH]n2)cc1` was tested. Which Potency did it give?
**A.** inactive

**Q.** How did the Potency turn out when `NC1CCN(c2cccc(Cl)n2)CC1` was run?
**A.** inactive

**Q.** Which Potency does the source give for `CCOC(CN1CCN(CC(C)C(=O)c2ccccc2)CC1)c1ccccc1` (centres undefined) here?
**A.** inactive

**Q.** For `CN1CCC[C@@H]1Cc1c[nH]c2ccc(CCS(=O)(=O)c3ccccc3)cc12`, which Potency is on record?
**A.** inactive

**Q.** For `C[C@]12C[C@H](O)[C@H]3[C@@H](CCC4=CC(=O)CC[C@@]43C)[C@@H]1CC[C@@H]2C(=O)CO`, which Potency is on record?
**A.** inactive

**Q.** With `CSc1ccc2c(c1)C(N1CCN(C)CC1)Cc1ccccc1S2` (centres undefined) as the molecule, how does the Potency read?
**A.** inactive

**Q.** For `CCCc1c(OCCCCc2nn[nH]n2)ccc(C(C)=O)c1O`, which Potency is on record?
**A.** inactive

**Q.** With `CCCCN1CCCC[C@H]1C(=O)Nc1c(C)cccc1C` as the molecule, how does the Potency read?
**A.** inactive

**Q.** Which Potency does the source give for `COc1ccc2[nH]c(S(=O)Cc3ncc(C)c(OC)c3C)nc2n1` (centres undefined) here?
**A.** inactive

**Q.** `CN1CCCCC1CCN1c2ccccc2Sc2ccc(S(C)=O)cc21` (centres undefined) was tested. Which Potency did it give?
**A.** inactive

**Q.** With `Nc1ccc(S(=O)(=O)Nc2ccc(Cl)nn2)cc1` as the molecule, how does the Potency read?
**A.** inactive

**Q.** How did the Potency turn out when `c1ccc(CN(CC2=NCCN2)c2ccccc2)cc1` was run?
**A.** inactive

**Q.** `CC(CN1c2ccccc2Sc2ccccc21)N(C)C` (centres undefined) was tested. Which Potency did it give?
**A.** inactive

**Q.** Which Potency does the source give for `O=C1NS(=O)(=O)c2ccccc21` here?
**A.** inactive

**Q.** With `CNCCC(Oc1ccc(C(F)(F)F)cc1)c1ccccc1` (centres undefined) as the molecule, how does the Potency read?
**A.** inactive

**Q.** `NC(=O)N/N=C/c1ccc([N+](=O)[O-])o1` was tested. Which Potency did it give?
**A.** inactive

**Q.** For `Cc1ccc2nc(N)[nH]c(=O)c2c1Sc1ccncc1`, which Potency is on record?
**A.** inactive

**Q.** For `[Cl][In]([Cl])[Cl]`, which Potency is on record?
**A.** inactive

**Q.** Which Potency does the source give for `CCCCOc1cc(C(=O)OCCN(CC)CC)ccc1N` here?
**A.** inactive

**Q.** How did the Potency turn out when `CN(C)CCN(Cc1ccccc1)c1ccccn1` was run?
**A.** inactive

**Q.** How did the Potency turn out when `OCCN1CCN(CCCN2c3ccccc3Sc3ccc(Cl)cc32)CC1` was run?
**A.** inactive

**Q.** For `Cc1c(O)cccc1C(=O)N[C@@H](CSc1ccccc1)[C@H](O)CN1C[C@H]2CCCC[C@H]2C[C@H]1C(=O)NC(C)(C)C`, which Potency is on record?
**A.** inactive

**Q.** `CNCCCC1c2ccccc2C=Cc2ccccc21` was tested. Which Potency did it give?
**A.** inactive

What follows are molecules tested on CP194 in the same assay as above. Conditions: P. falciparum in erythrocytes, SYBR Green DNA, 72 h; series mostly up to 28.7 µM.
Procedure, shortened: as §1

**Q.** Which Potency does the source give for `Cc1cc2c(cc1S(N)(=O)=O)S(=O)(=O)CCC2` here?
**A.** inactive

**Q.** How did the Potency turn out when `NC1CCN(c2cccc(Cl)n2)CC1` was run?
**A.** inactive

**Q.** `CC(C(O)c1ccc(O)cc1)N1CCC(Cc2ccccc2)CC1` (centres undefined) was tested. Which Potency did it give?
**A.** 15.1 µM (active)

**Q.** Which Potency does the source give for `C[C@]12C[C@H](O)[C@H]3[C@@H](CCC4=CC(=O)CC[C@@]43C)[C@@H]1CC[C@@H]2C(=O)CO` here?
**A.** inactive

**Q.** Which Potency does the source give for `CCCc1c(OCCCCc2nn[nH]n2)ccc(C(C)=O)c1O` here?
**A.** inactive

**Q.** Which Potency does the source give for `COc1ccc2[nH]c(S(=O)Cc3ncc(C)c(OC)c3C)nc2n1` (centres undefined) here?
**A.** inactive

**Q.** How did the Potency turn out when `Nc1ccc(S(=O)(=O)Nc2ccc(Cl)nn2)cc1` was run?
**A.** inactive

**Q.** For `CC(CN1c2ccccc2Sc2ccccc21)N(C)C` (centres undefined), which Potency is on record?
**A.** inactive

**Q.** `O=C1NS(=O)(=O)c2ccccc21` was tested. Which Potency did it give?
**A.** inactive

**Q.** With `Cc1ccc2nc(N)[nH]c(=O)c2c1Sc1ccncc1` as the molecule, how does the Potency read?
**A.** inactive

**Q.** How did the Potency turn out when `Cc1cc(N)c2ccccc2[n+]1CCCCCCCCCC[n+]1c(C)cc(N)c2ccccc21` was run?
**A.** 0.361 µM (active)

**Q.** Which Potency does the source give for `[Cl][In]([Cl])[Cl]` here?
**A.** inactive

**Q.** For `CCCCOc1cc(C(=O)OCCN(CC)CC)ccc1N`, which Potency is on record?
**A.** inactive

**Q.** `CN(C)CCN(Cc1ccccc1)c1ccccn1` was tested. Which Potency did it give?
**A.** inactive
